Screens from PubChem BioAssay.
Hits are enriched below; roughly 3.2% of the tested compounds scored in any of these assays.
EphB4 ephrin blk = EphB4-ephrin-B2 interaction antagonists, primary screen, biochemical, TNYL-RAW peptide probe, fluorescence polarization; inhibition, % at 7 µM; AID 720, 2007; EphB4 LBD / TNYL-RAW-Alexa532 peptide; hit rate 0.15% among 97,000;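 active = inhibition above the screen-wide mean inhibition plus 3 SD, cut at about 15% in these data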;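 note: 0% = DMSO wells and 100% = excess unlabeled TNYL-RAW peptide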
ERa SRC1 inh = ERα–SRC-1 coactivator interaction inhibitors, primary screen, biochemical, TR-FRET, ERα LBD, estradiol-bound. AID 629, 2007. TR-FRET ER-alpha LBD / SRC-1 peptide. hit rate 1.7% among 86,000. inhibition, % at 25.6 µM; in the data active = inhibition above about 50%;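 note: 0% = receptor plus peptide control and 100% = peptide only without receptor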
Calb biofilm kill = clotrimazole potentiators killing Candida biofilms, primary screen, with clotrimazole, Alamar Blue | C. albicans biofilm + clotrimazole | inhibition, % at 6 µM | hit rate 0.14% among 85,000 | AID 834, 2007;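 active = inhibition above 20%; inactive = inhibition below 20%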;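 note: preformed 24 hr biofilms exposed to compound for 48 hr; 0% = biofilm without compound and 100% = blank killed by clotrimazole plus chlorhexidine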
ERa coact pot = enhancers of ERα–SRC-1 coactivator binding, primary screen, biochemical, TR-FRET, ERα LBD, low estradiol; coactivator binding (% of control), % at 25.6 µM; Estrogen receptor (Homo sapiens), P03372; TR-FRET ERalpha-LBD/SRC-Cy5 coactivator binding, 2 h; 100 = basal binding, no effect; hit rate 1.3% among 86,000; in the data active = activity above about 200%;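 note: binding measured in presence of low estradiol as agonist stimulus; 0% = peptide alone without receptor and 100% = receptor with peptide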
ERb coact inh = inhibitors of ERβ-SRC1 coactivator interaction, primary screen, biochemical, TR-FRET, ERβ LBD, SRC-1 peptide | Estrogen receptor beta (Homo sapiens), Q92731 | TR-FRET ER-beta LBD / SRC1-Cy5 peptide binding; receptor agonist-loaded with 1 µM estradiol | inhibition, % at 25.6 µM | hit rate 1.3% among 86,000 | AID 633, 2007;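 active = compounds whose percent inhibition of the receptor-coactivator binding signal exceeds about 50% in the single-dose screen, limit read from the data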;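 note: 0% = receptor plus peptide wells without compound and 100% = peptide-only wells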
MT1-MMP txn act = MT1-MMP promoter reporter activation – cell-based, luciferase luminescence, primary screen. hit rate 0.16% among 86,000. HT1080 MT1-MMP promoter luciferase reporter, overnight; stronger effect = higher value. activation factor at 10 µM;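 active = activation factor of at least 2 for MT1-MMP transcription at 10 µM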
An asterisk follows results filed as active; . = no result given; [ ] = another dose, or the depositor's remark.

SMILES | EphB4 ephrin blk | ERa SRC1 inh | Calb biofilm kill | ERa coact pot | ERb coact inh | MT1-MMP txn act
N#CCN1CCN(CC(=O)Nc2ccc(OCc3ccccc3)cc2)CC1 | -7 | -5 | 4 | 106 | -9 | 1.4
CCCCn1nnc(NC(=O)Cc2ccc(Cl)cc2)n1 | 1 | 2 | 6 | 94 | -3 | 1.2
Cc1nc(NNC(=O)c2ccc([N+](=O)[O-])cc2)cc(-c2ccccc2)n1 | -1 | 11 | 1 | 204*[fluorescence artefact?] | 6 | 1
COCn1c(COc2ccc3ccccc3c2)nc2ccccc21 | 1 | -2 | 4 | 85 | -5 | 2.3*
O=c1c2c(nc3cc(-c4cccc(Cl)c4)[nH]n13)CCC2 | 9 | 24 | 4 | 80 | -1 | 2*
CCC(=Nc1ccc(N)cc1)C1=C(O)C(C(=O)OC)C(C)(C)CC1=O (stereo not drawn) | 6 | 3 | 3 | 123 | 83*[fluorescence artefact?] | 1
COC(=O)[C@@]1(Cc2ccc(OC)cc2)[C@H]2c3cc(C(=O)N4CCCC4)n(CCc4ccc(O)c(OC)c4)c3C[C@H]2CN1C(=O)c1ccccc1 | . | . | . | . | . | 1.1
CC(=O)Nc1ccc(OCC(O)Cn2cnc3ccccc32)cc1 (stereo not drawn) | -2 | -5 | 8 | 636*[fluorescence artefact?] | -7 | 1.1
CCCCNC(=O)C1C2C=CC3(CN(Cc4ccccc4Cl)C(=O)C13)O2 (stereo not drawn) | 16* | . | . | . | . | 1.2
COc1nc(Nc2ccc(-c3nc4ccccc4o3)cc2)nc(N2CCOCC2)n1 | 2 | 62*[fluorescence artefact?] | -1 | 73 | -8 | 1.1
Cn1c(Cn2c(=O)sc3ccccc32)nnc1SCC(=O)Nc1ccc(Cl)cc1 | . | -4 | 2 | 231*[fluorescence artefact?] | -5 | 1
Cc1ccc(-c2nn(CC(=O)NCc3cc(-c4nn(C)c(=O)c5ccccc45)ccc3C)c(=O)c3ccccc23)cc1 | 0 | 88*[fluorescence artefact?] | 1 | 66 | 64*[fluorescence artefact?] | 1
CCOc1ccc(-n2c(SCC(=O)Nc3ccc(OC)cc3OC)nc3c(c2=O)SCC3)cc1 | 9 | -2 | 1 | 131 | -1 | 1.2
CCOC(=O)c1sc(NC(=O)c2ccccc2)cc1C | 3 | . | . | . | . | .
Cc1cccc(N2CCN(C(=O)C3CCCN(S(=O)(=O)c4cnc[nH]4)C3)CC2C)c1 (stereo not drawn) | -1 | -5 | 1 | 133 | 0 | 0.9
O=C(Nc1ccc2c(c1)nc1n2CCOC1)c1ccco1 | -13 | 2 | 6 | 122 | -12 | 1.4
CC(C)CC(C(=O)OCC(=O)Nc1ncc(Cl)cc1Cl)N1C(=O)c2ccccc2C1=O (stereo not drawn) | 8 | 11 | 4 | 107 | 28 | 1.1
CCn1c(SCC(=O)Nc2ccccc2C)nnc1-c1ccccc1O | -6 | -25 | 2 | 86 | -14 | .
Cc1cc(C(=O)CSc2nnc(-c3ccc(F)cc3)o2)c(C)n1CC1CCCO1 (stereo not drawn) | -4 | 41 | 7 | 229*[fluorescence artefact?] | 15 | 1.2
Cc1ccc(CNC(=O)c2cc3c(=O)n(C)c4ccccc4c3n2C)cc1 | -7 | 39 | 11 | 291*[fluorescence artefact?] | 42 | .
c1ccc(-c2nnc3sc(Cc4cccs4)nn23)cc1 | -8 | 64*[fluorescence artefact?] | 6 | 46 | 57* | 1.4
Cc1ccc(Sc2nc(-c3ccccc3)ccc2C#N)cc1 | 2 | . | . | . | . | .
CCc1c2c(nc3c(C(C)C)cccc13)-c1cccc(=O)n1C2 | . | . | . | . | . | 1.1
COc1ccccc1C(=O)Nc1ccc(S(=O)(=O)N2CCOCC2)cc1 | -6 | -10 | -1 | 112 | -3 | 1
CC(=O)N1CC=CC1(CC(C)C)C(=O)NCc1ccccn1 (stereo not drawn) | . | . | . | . | . | 1
CN1CCN(c2ccc(NC(=O)COc3ccccc3Cl)cc2)CC1 | 4 | 57*[fluorescence artefact?] | 8 | 28 | 72*[fluorescence artefact?] | .
CC1(C)Cc2ccccc2-c2nnc(SCC(=O)N3CCc4ccccc43)n21 | 1 | 43 | 5 | 293*[fluorescence artefact?] | 33 | 1.1
Nc1ccc2nc(-c3cc(Cl)c(N)c(Cl)c3)[nH]c2c1 | 0 | 95*[fluorescence artefact?] | 7 | 4 | 47 | 1.8
CCn1c(SCc2cccc(C(=O)O)c2)nnc1-c1ccccc1 | 2 | -6 | -2 | 112 | 0 | 1.1
COCCn1cnc2c(c1=O)c1nc3ccccc3nc1n2/N=C/c1cccc(OC)c1OC | . | 10 | 8 | 93 | 0 | 1.1
